# Measured values from PubChem BioAssay (EPA / NIEHS).
# The source made the active and inactive calls. Rule for the calls: active = hit-call score of the fitted dose curve at least 0.9, where 1 is the maximum; inactive = score below 0.9.
# Assay: APR_HepG2_MicrotubuleCSK_72hr: Apredica 72-hour HepG2 Assay for Microtubule CSK Stabilty (AID 2282919)
# Conditions: HepG2 microtubule cytoskeleton, high-content imaging, actives raise or lower the signal
# How it was run: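 HepG2 human liver cells were dosed for 72 h at ten concentrations from 0.39 to 200 uM in duplicate (0.5% v/v DMSO final). Fixed, permeabilized cells were immunostained for alpha-tubulin (Cy5) with a Hoechst counterstain and imaged at 20x.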
Compound,outcome,AC50
C[C@]12CCC(=O)C=C1CC[C@@H]1[C@@H]2CC[C@]2(C)C(=O)CC[C@@H]12,inactive,–
O=S(=O)(O)C(F)(F)C(F)(F)C(F)(F)C(F)(F)C(F)(F)C(F)(F)F,inactive,–
CCOP(=S)(OCC)SCSC(C)(C)C,inactive,–
O=C(NC(=O)c1cc(F)c(F)cc1Cl)Nc1cc(F)ccc1N1CCC(C(=O)O)CC1,inactive,–
CC(c1ccc(O)cc1)(c1ccc(O)cc1)c1ccc(O)cc1,inactive,–
ClC1=C(Cl)[C@]2(Cl)[C@@H]3[C@@H](Cl)[C@H]4O[C@H]4[C@@H]3C1(Cl)C2(Cl)Cl,inactive,–
Cc1ccccc1[N+](=O)[O-],inactive,–
ClC1=C(Cl)[C@]2(Cl)[C@@H]3[C@H]4C[C@H]([C@@H]5O[C@H]45)[C@@H]3[C@@]1(Cl)C2(Cl)Cl,inactive,–
Oc1c(Cl)c(Cl)c(Cl)c(Cl)c1Cl,inactive,–
CCCCCCCCCc1ccc(O)cc1,inactive,–
O=S(=O)(O)C(F)(F)C(F)(F)C(F)(F)C(F)(F)F,inactive,–
Cc1cc(-c2ccc(N)c(C)c2)ccc1N,inactive,–
CC#Cc1cc(C)nc(Nc2ccccc2)n1,inactive,–
O=C(O)C(F)(F)C(F)(F)C(F)(F)C(F)(F)C(F)(F)C(F)(F)C(F)(F)C(F)(F)F,inactive,–
O=C(O)C(F)(F)C(F)(F)C(F)(F)C(F)(F)C(F)(F)C(F)(F)C(F)(F)C(F)(F)C(F)(F)F,inactive,–
CCCCCCCCCC[N+](C)(C)CCCCCCCCCC,–,15.6 µM (active)
CCC(=O)O[C@H]1CC[C@H]2[C@@H]3CCC4=CC(=O)CC[C@]4(C)[C@H]3CC[C@]12C,–,158 µM (active)

Compound,outcome,AC50
COc1ccc(O)c(C(C)(C)C)c1,inactive,–
CC1=C2C[C@H]3[C@@H](CC=C4C[C@@H](O)CC[C@@]43C)[C@@H]2CC[C@]12O[C@@H]1C[C@H](C)CN[C@H]1[C@H]2C,inactive,–
O=C(N[C@H]1CN2CCC1CC2)c1cc2ccoc2cn1,inactive,–
NS(=O)(=O)C(F)(F)C(F)(F)C(F)(F)C(F)(F)C(F)(F)C(F)(F)C(F)(F)C(F)(F)F,inactive,–
Oc1ccc(C(c2ccc(O)cc2)(C(F)(F)F)C(F)(F)F)cc1,inactive,–
ClC(Cl)=C(c1ccc(Cl)cc1)c1ccc(Cl)cc1,inactive,–
C[C@]12CCC(=O)C=C1CC[C@@H]1[C@@H]2CC[C@@]2(C)[C@H]1CC[C@]2(C)O,inactive,–
CCCN(CCC)N=O,inactive,–
CC(C)(c1ccccc1)c1ccc(O)cc1,inactive,–
Cc1cc2c3c(c1)C(c1ccccc1)=N[C@@H](NC(=O)c1ccncc1)C(=O)N3CC2,inactive,–
CC(C)(O)C(=O)Nc1ccc([N+](=O)[O-])c(C(F)(F)F)c1,inactive,–
CCCCCCOC(=O)c1ccccc1C(=O)OCCCCCC,–,102 µM (active)
N#Cc1ccc(N(CC(N)=O)CC(F)(F)F)cc1C(F)(F)F,inactive,–
Clc1ccc(Cl)cc1,inactive,–
Clc1ccc(C(c2ccccc2Cl)C(Cl)(Cl)Cl)cc1 (stereo unspecified),inactive,–
c1cc2ccc3cccc4ccc(c1)c2c34,inactive,–

# Assay: APR_HepG2_P-H2AX_24hr: Apredica 24-hour HepG2 Assay for H2AX Phosphorylation (AID 2282920)
# Conditions: high-content imaging, actives raise or lower the signal
# How it was run: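 HCS fluorescence imaging of phospho-H2A.x immunostain (with Hoechst 33342 nuclear counterstain) in HepG2 after 24 hr compound exposure; 10 concentrations, 0.39–200 uM, duplicate wells, 0.5% v/v DMSO. Gain or loss of signal fitted relative to DMSO baseline.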
Compound,outcome,AC50
C[C@]12CCC(=O)C=C1CC[C@@H]1[C@@H]2CC[C@]2(C)C(=O)CC[C@@H]12,inactive,–
O=S(=O)(O)C(F)(F)C(F)(F)C(F)(F)C(F)(F)C(F)(F)C(F)(F)F,inactive,–
CCOP(=S)(OCC)SCSC(C)(C)C,inactive,–
O=C(NC(=O)c1cc(F)c(F)cc1Cl)Nc1cc(F)ccc1N1CCC(C(=O)O)CC1,inactive,–
CC(c1ccc(O)cc1)(c1ccc(O)cc1)c1ccc(O)cc1,–,111 µM (active)
ClC1=C(Cl)[C@]2(Cl)[C@@H]3[C@@H](Cl)[C@H]4O[C@H]4[C@@H]3C1(Cl)C2(Cl)Cl,–,62.3 µM (active)
Cc1ccccc1[N+](=O)[O-],inactive,–
ClC1=C(Cl)[C@]2(Cl)[C@@H]3[C@H]4C[C@H]([C@@H]5O[C@H]45)[C@@H]3[C@@]1(Cl)C2(Cl)Cl,inactive,–
Oc1c(Cl)c(Cl)c(Cl)c(Cl)c1Cl,inactive,–
CCCCCCCCCc1ccc(O)cc1,inactive,–
O=S(=O)(O)C(F)(F)C(F)(F)C(F)(F)C(F)(F)F,inactive,–
Cc1cc(-c2ccc(N)c(C)c2)ccc1N,inactive,–
CC#Cc1cc(C)nc(Nc2ccccc2)n1,inactive,–
O=C(O)C(F)(F)C(F)(F)C(F)(F)C(F)(F)C(F)(F)C(F)(F)C(F)(F)C(F)(F)F,inactive,–
O=C(O)C(F)(F)C(F)(F)C(F)(F)C(F)(F)C(F)(F)C(F)(F)C(F)(F)C(F)(F)C(F)(F)F,–,113 µM (active)
CCCCCCCCCC[N+](C)(C)CCCCCCCCCC,–,6.27 µM (active)
CCC(=O)O[C@H]1CC[C@H]2[C@@H]3CCC4=CC(=O)CC[C@]4(C)[C@H]3CC[C@]12C,–,108 µM (active)

Compound,outcome,AC50
COc1ccc(O)c(C(C)(C)C)c1,inactive,–
CC1=C2C[C@H]3[C@@H](CC=C4C[C@@H](O)CC[C@@]43C)[C@@H]2CC[C@]12O[C@@H]1C[C@H](C)CN[C@H]1[C@H]2C,–,33.4 µM (active)
O=C(N[C@H]1CN2CCC1CC2)c1cc2ccoc2cn1,inactive,–
NS(=O)(=O)C(F)(F)C(F)(F)C(F)(F)C(F)(F)C(F)(F)C(F)(F)C(F)(F)C(F)(F)F,–,100 µM (active)
Oc1ccc(C(c2ccc(O)cc2)(C(F)(F)F)C(F)(F)F)cc1,inactive,–
ClC(Cl)=C(c1ccc(Cl)cc1)c1ccc(Cl)cc1,–,53.7 µM (active)
C[C@]12CCC(=O)C=C1CC[C@@H]1[C@@H]2CC[C@@]2(C)[C@H]1CC[C@]2(C)O,inactive,–
CCCN(CCC)N=O,inactive,–
CC(C)(c1ccccc1)c1ccc(O)cc1,inactive,–
Cc1cc2c3c(c1)C(c1ccccc1)=N[C@@H](NC(=O)c1ccncc1)C(=O)N3CC2,inactive,–
CC(C)(O)C(=O)Nc1ccc([N+](=O)[O-])c(C(F)(F)F)c1,inactive,–
CCCCCCOC(=O)c1ccccc1C(=O)OCCCCCC,inactive,–
N#Cc1ccc(N(CC(N)=O)CC(F)(F)F)cc1C(F)(F)F,inactive,–
Clc1ccc(Cl)cc1,inactive,–
Clc1ccc(C(c2ccccc2Cl)C(Cl)(Cl)Cl)cc1 (stereo unspecified),–,82.8 µM (active)
c1cc2ccc3cccc4ccc(c1)c2c34,inactive,–
